The full list was thinned out, with hits kept by preference.
ST2 IL33 inh = inhibitors of human ST2 (IL1RL1) binding to IL-33 | 2.3% of 78,000 active | Q01638 | inhibition, % for hits at 17 µM | AlphaLISA ST2-Fc/biotin-IL-33 interaction, 1 h | AID 1259354; in the data active = inhibition above about 30%
Target sequence (Q01638 whole entry, looked up): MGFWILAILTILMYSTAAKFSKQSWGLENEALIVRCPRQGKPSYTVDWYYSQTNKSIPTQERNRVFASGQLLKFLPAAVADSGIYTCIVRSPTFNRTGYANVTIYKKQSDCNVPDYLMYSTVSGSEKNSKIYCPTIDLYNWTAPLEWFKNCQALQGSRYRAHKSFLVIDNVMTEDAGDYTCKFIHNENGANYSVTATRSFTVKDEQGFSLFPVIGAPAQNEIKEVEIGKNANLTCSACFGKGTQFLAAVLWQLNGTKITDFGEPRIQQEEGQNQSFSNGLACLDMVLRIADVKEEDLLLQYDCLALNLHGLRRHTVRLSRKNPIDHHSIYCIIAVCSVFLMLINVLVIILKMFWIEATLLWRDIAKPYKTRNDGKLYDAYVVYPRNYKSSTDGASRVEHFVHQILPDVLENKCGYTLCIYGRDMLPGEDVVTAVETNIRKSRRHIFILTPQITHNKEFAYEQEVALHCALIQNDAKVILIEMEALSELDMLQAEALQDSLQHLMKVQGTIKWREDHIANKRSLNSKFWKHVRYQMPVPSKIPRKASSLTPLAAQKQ
Starred values were filed as active, the others as inactive; i = inactive.

SMILES | ST2 IL33 inh
COc1ccc(-c2nc(C#N)c(N3CCOCC3)o2)cc1 | i
CC1=NN(c2cccc(Br)c2)C(=O)/C1=C\c1ccc(-c2cccc([N+](=O)[O-])c2)o1 | i
O=C(Nc1ccc2nn(-c3ccc(Cl)cc3)nc2c1)c1cccc(F)c1 | i
CNc1nc(N2CCOC(C(F)(F)F)C2)ncc1F (stereo not drawn) | i
Cc1ccc(S(=O)(=O)N2CCN(c3ccccc3)CC2)cc1[N+](=O)[O-] | 40%*
CCOc1ccc(NC(=O)C(Cc2ccccc2)N2C(=O)c3ccccc3C2=O)cc1 (stereo not drawn) | i
CCCSc1nnc2c(n1)OC(c1ccc(C)o1)Nc1ccccc1-2 (stereo not drawn) | i
N#Cc1c(C(F)(F)F)cc(-c2cccs2)nc1SCC(=O)Nc1ccc([N+](=O)[O-])cc1 | 38%*
COc1cc(OC)cc(C(=O)N(c2ccc(C(C)C)cc2)C2C=CS(=O)(=O)C2)c1 (stereo not drawn) | i
Cc1nnsc1CNc1nc(-c2cccnc2)nc2c1cnn2C | i
Cc1ccc(C2c3nc[nH]c3CCN2Cc2cc(C)ccc2O)cc1 (stereo not drawn) | i
CCC(C)NC(=O)c1ccc2c(c1)N(Cc1ccc(F)cc1Cl)C(=O)CS2 (stereo not drawn) | i
CCc1ccc(C(=O)CC2(O)C(=O)Nc3ccccc32)cc1 (stereo not drawn) | i
O=[N+]([O-])c1cccc(C=Nc2ccc(S(=O)(=O)Nc3ccccn3)cc2)c1 | i
CC(C)(C)n1cnc2cc(NCc3ccncc3)ccc21 | i
O=C(c1cn(CC2CCCO2)nn1)N1CCN(Cc2cccc(Cl)c2)CC1 (stereo not drawn) | i
CC1=NN(c2cccc(Cl)c2)C(=O)/C1=C\c1ccc(C)cc1 | 30%*
CC(Oc1ccccc1)C(=O)N1CCN(c2ccc([N+](=O)[O-])cc2)CC1 (stereo not drawn) | 48%*
Cn1c(=O)c2c(nc(NCc3cccnc3)n2Cc2cccc3ccccc23)n(C)c1=O | 30%*
COc1cc(C2C(C(=O)Nc3cc(C)ccn3)=C(C)NC3=C2C(=O)CCC3)cc(OC)c1OC (stereo not drawn) | i
CCN(CC)CCN1C(=O)C(=O)C(=C(O)c2ccc(F)cc2)C1c1ccco1 (stereo not drawn) | i
CN(C)c1ncnc2c1C(c1ccccc1)c1c(ncnc1N(C)C)O2 | i
COc1ccc(-n2nc(C(=O)O)c3ccccc3c2=O)c(OC)c1 | i
C=CCOc1cc(Br)c(/C=C2/NC(=O)NC2=O)cc1OC | i
CCc1ccc(-n2c(CN3CCN(C(=O)NCc4ccc(OC)cc4)CC3)nc3cccnc32)cc1 | i
SMILES | ST2 IL33 inh
CCn1c(/C=C/c2ccc(F)cc2)nc2ccccc2c1=O | i
CC(C)NC(=O)CSc1nc(-c2cccc(Cl)c2)nc2cc(=O)[nH]n12 | 96%*
CN1CCN(CCCCOc2cccc(Br)c2)CC1 | i
CCCCn1cnc2c(cnn2-c2ccc(F)cc2)c1=O | i
COC(=O)C1=C(C)Nc2nc(SCc3ccccc3)[nH]c(=O)c2C1c1cccnc1 (stereo not drawn) | i
O=C(NS(=O)(=O)c1ccc(NS(=O)(=O)c2cccs2)cc1)c1ccccc1 | i
Cc1c(Cl)c([N+](=O)[O-])cc([N+](=O)[O-])c1N1CCCC1 | 40%*
O=C(Oc1cccc2cccnc12)c1ccc(Cl)cc1 | i
O=C(CN(c1cccc(Cl)c1)S(=O)(=O)c1ccccc1)NCC1CCCO1 (stereo not drawn) | i
CC(=O)N1c2c(cc(Br)cc2S(=O)(=O)Nc2ccc(Cl)cc2)CC1C (stereo not drawn) | i
CCN1C(=O)/C(=C2/Sc3ccc(OC)cc3N2C)SC1=Nc1ccc(C(C)=O)cc1 | i
Cc1cc(NC(=O)CN2C(=O)S/C(=C\c3ccc(Cl)cc3)C2=O)no1 | i
Oc1c(C=NC2CCCCC2)[nH]c2ccc(Br)c(Cl)c12 | 45%*
O=C(CC1(O)C(=O)Nc2ccccc21)c1ccc(NC(=O)C2CCCCC2)cc1 (stereo not drawn) | i
CN(CCCNC(=O)C1CCCN1c1nnc(N2CCCC2=O)s1)C1CCCCC1 (stereo not drawn) | i
Cc1cc(C(=O)N2CCOc3ccc(CN4CCC(OCc5ccccc5)CC4)cc3C2)nc(C)n1 | i
O=C1NC(=Nc2ccc(O)cc2)S/C1=C\c1cccc(O)c1 | i
COc1cccc(NC(=O)Cn2cnc3c(oc4ccccc43)c2=O)c1 | i
O=C1C(Nc2ccccc2)=CC(=NS(=O)(=O)c2cccs2)c2ccccc21 | 86%*
CC(C)(C)n1cnc2cc(NCc3ccccn3)ccc21 | i
COCCNC(=O)CSc1nc(-c2cccc(Cl)c2)nc2cc(=O)[nH]n12 | i
CCN(CC)C(=O)[C@@H](C)[C@@H]1CC[C@@]2(C)CC[C@H](NS(C)(=O)=O)[C@@H](C)[C@@H]2[C@H]1O | i
O=[N+]([O-])c1ccc2nc(-c3ccco3)c(-c3ccco3)nc2c1 | 36%*
Cc1cccn2c(=O)c3cc(C(=O)Nc4ccccc4F)n(C)c3nc12 | i
COc1ccc(-c2ccc3c(c2)C(=O)N2CC[C@H](NC(=O)CCC(=O)O)[C@H]2C(=O)N3)cc1 | 46%*
SMILES | ST2 IL33 inh
Cc1cc(C)cc(N2C(=O)NC(=O)/C(=C\c3cc(Br)c(N4CCOCC4)o3)C2=O)c1 | i
Cc1ccc(-c2onc3ccc(Cl)cc23)cc1 | 45%*
CC(C)c1ccc(N(C(=O)c2ccccc2F)C2C=CS(=O)(=O)C2)cc1 (stereo not drawn) | i
CCCCC1(C)OC(=O)C(=Cc2ccc(Br)o2)C(=O)O1 (stereo not drawn) | 73%*
O=[N+]([O-])c1ccc(N2CCOCC2)cc1NCc1ccco1 | i
COc1ccccc1-c1cccc(C(=O)NCCN2CCOC2=O)c1 | 31%*
CCN(CC)c1nc(-c2ccc(F)cc2)cc(C(F)(F)F)n1 | i
Cc1nc(SCc2ccc(Cl)cc2)nc2ccccc12 | i
COc1cc(C)c(C2C(C#N)=C(N)OC3=C2C(=O)CC(C)(C)C3)cc1C (stereo not drawn) | i
CN(CC1CCCN1C)c1ccnc(C(=O)NCc2cccnc2)c1 (stereo not drawn) | i
COc1cc(C(=O)Nc2ccc3c(c2)OCO3)cc(OC)c1OC | i
COc1ccc(Nc2nnc(C(C)(C)C)c(=O)[nH]2)c(OC)c1 | i
COc1ccc(NC(=O)C2C3NC(=O)NC2(C)Oc2ccc(Br)cc23)cc1 (stereo not drawn) | i
O=C1C2ON(c3ccc(Br)cc3)C(c3cccnc3)C2C(=O)N1c1ccccc1 (stereo not drawn) | i
O=c1cc(CO)oc(C(Nc2ccccn2)c2ccc3c(c2)OCO3)c1O (stereo not drawn) | i
CC(C)Cc1ccc(S(=O)(=O)NC2CCCCCC2)cc1 | i
CCOc1ccccc1CN1CCNC(=O)C1CC(=O)NCC(C)(C)CN(C)C (stereo not drawn) | i
Cc1cccc(NC(c2cccc(F)c2)c2ccc3cccnc3c2O)n1 (stereo not drawn) | i
CC(=O)c1ccccc1C(=O)N1CCCC(CNC(=O)c2ccc(-c3ccccc3)cc2)C1 (stereo not drawn) | i
Cc1cccc(-c2nnc(-c3nc(NCc4ccccc4C)c4ccccc4n3)o2)c1 | i
CNc1cc(-c2ccc3ccccc3n2)c2cc[nH]c2n1 | 52%*
CN(C)c1ccc(C2SCCN2C(=O)c2ccc([N+](=O)[O-])cc2)cc1 (stereo not drawn) | 30%*
CC(=O)c1ccc(NC(=O)c2ccc3nc(-c4ccco4)c(-c4ccco4)nc3c2)cc1 | 40%*
Cc1cccc(NC(c2cccc(C)n2)c2ccc3ccc(C)nc3c2O)n1 (stereo not drawn) | i
Cc1ccc(S(=O)(=O)N2CCN(C(=O)c3ccccc3)C2)cc1[N+](=O)[O-] | i
SMILES | ST2 IL33 inh
COc1ccc(C2OC[C@H]3O[C@H](OC)[C@H](OCc4ccccc4)C(=O)[C@@H]3O2)cc1 (stereo partly drawn) | i
COc1ccc(NC(=O)N2CC[C@H]3CC(=O)N(CCN4CCNC4=O)CC[C@H]3C2)cc1 | 53%*
CSCCC(=O)NC1CCCN(CCCc2ccccc2)C1 (stereo not drawn) | i
Cc1cn2c(C(=O)N(C)CC3CCCN(CCc4ccccc4F)C3)csc2n1 (stereo not drawn) | i
CC(C)c1nc(CN(C)C(=O)C2CC(=O)N(Cc3ccncc3)C2)cs1 (stereo not drawn) | i
COc1cc(C2Nc3ccccc3NC3=C2C(=O)CC(c2ccc(C)cc2)C3)cc(OC)c1OC (stereo not drawn) | i
O=C(Nc1cccc(S(=O)(=O)c2cccc(NC(=O)c3ccco3)c2)c1)c1ccco1 | i
COc1cccc(C(=O)Nc2ccc(C)c(OCc3cc(=O)n4cccc(C)c4n3)c2)c1 | 31%*
